# About 20,000 (21%) of roughly 96,000 compounds were called active. Only a sample is shown. Unmarked numbers belong to inactive results.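 The calls were made as follows: active = CYP2C19 inhibition above a set limit at 5 µM in the primary screen (cut at about 50% in these data); inactive = the rest.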
# Target: Cytochrome P450 2C19 (Homo sapiens) (UniProt P33261)
# Assay: blockers of cytochrome P450 2C19 activity – biochemical, luminescence, ADME assay, primary screen (AID 778);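 also: plate controls were negative control wells for no effect and 2.5 mM tranylcypromine positive control for full effect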
# Conditions: CYP2C19 Supersomes, luciferin-H EGE luminescence, 30 min; at 5 µM; active compounds read high
# Sequence of Cytochrome P450 2C19 (Homo sapiens) (P33261 whole entry, looked up): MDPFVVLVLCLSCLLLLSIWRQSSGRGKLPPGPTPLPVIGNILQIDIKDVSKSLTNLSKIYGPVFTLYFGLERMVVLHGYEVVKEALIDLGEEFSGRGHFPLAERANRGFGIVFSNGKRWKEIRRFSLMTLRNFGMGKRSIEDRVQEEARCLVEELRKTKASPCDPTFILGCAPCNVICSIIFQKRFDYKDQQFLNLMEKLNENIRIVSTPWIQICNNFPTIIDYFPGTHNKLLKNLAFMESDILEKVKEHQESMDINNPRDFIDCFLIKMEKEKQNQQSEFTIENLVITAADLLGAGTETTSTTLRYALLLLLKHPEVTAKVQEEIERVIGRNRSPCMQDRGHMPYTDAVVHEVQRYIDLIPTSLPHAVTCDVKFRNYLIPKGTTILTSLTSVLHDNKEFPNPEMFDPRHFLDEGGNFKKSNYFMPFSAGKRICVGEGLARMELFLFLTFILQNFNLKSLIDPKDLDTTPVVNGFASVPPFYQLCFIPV
row,SMILES,inhibition
1,Cc1cc(C)c(C)c(S(=O)(=O)Nc2ccc(O)cc2)c1C,50.9% (active)
2,Cc1csc(NC(=O)CN2CCCCCC2)n1,22.8%
3,CCOC(=O)C(C)Sc1nc2ccccc2c(=O)n1CC1CCCCC1 (stereo not given),71.3% (active)
4,Cc1csc(=NC(=O)c2ccccc2)n1CCO,49.7%
5,CCS(=O)(=O)c1ccc2c(c1)N(S(=O)(=O)c1ccccc1)CC(C(=O)O)O2 (stereo not given),0.1%
6,Cc1ccccc1-n1nnc2c(=O)oc3ccccc3c21,66.5% (active)
7,O=C1CSC(c2ccccc2)N1c1nc(-c2ccc(Cl)cc2Cl)cs1 (stereo not given),-2.8%
8,O=C(CSc1ncn[nH]1)Nc1ccnc2ccccc12,27.1%
9,O=C(Cn1cc(C(=O)c2cccs2)c2ccccc21)NCc1cccs1,91.3% (active)
10,Cc1ccc(C2CC(c3cccc(Br)c3)n3nc(N)nc3N2)cc1 (stereo not given),21.7%
11,CCOC(=O)C(Sc1ncc(C#N)c(N)n1)C(C)C (stereo not given),52.1% (active)
12,O=C(CCS(=O)(=O)c1cccc2nsnc12)N1CCN(c2ccccc2F)CC1,45.5%
13,CCC/C(O)=C1\C(=O)CC(C)(C)CC1=Nc1ccccc1OC,45.5%
14,CCOc1cc(/C=N/n2cnnc2)c(Br)cc1O,5.4%
15,COC(=O)C(C)N(C#N)c1nc(C)nc(C)n1 (stereo not given),15.2%
16,O=C(Nc1ccccc1F)C1C2C=CC3(O2)C1C(=O)N(c1cccnc1)C3C(=O)NC1CCCCC1 (stereo not given),-8.2%
17,O=C1CC(c2cccc(F)c2)C2=C(CCCC2=O)N1 (stereo not given),8.1%
18,c1cc(-n2cnnn2)ccc1NC1=NCCC1,-15.7%
19,O=C1CSC(c2cccc(F)c2)N1c1ccc(O)cc1 (stereo not given),26.3%
20,COC(=O)c1cc(C(=O)CSc2nc(C)cc(C)n2)ccc1O,23.3%
21,CC1CN(C2CCCCC2)c2nc3c(c(=O)n(C)c(=O)n3C)n2C1 (stereo not given),29.5%
22,Cc1ccc2c(c1)C(O)(CC(=O)c1cccnc1)C(=O)N2 (stereo not given),10.2%

row,SMILES,inhibition
1,CCN(CC)P(=O)(C(NC(=O)OC)C(F)(F)C(F)(F)C(F)(F)C(F)F)N(CC)CC (stereo not given),10%
2,O=[N+]([O-])c1ccccc1OCCCCN1CCCCC1,1%
3,Cc1nc2c(-c3ccc(F)cc3)c(C)nn2c(C)c1CCC(=O)NCc1ccco1,41.7%
4,Cc1nc2nc[nH]n2c(=O)c1NC(=O)c1cccc(OCC(C)C)c1,-12.5%
5,COc1ccc(NC(=O)Cn2c(=O)n(Cc3ccco3)c(=O)c3ccccc32)cc1,15.9%
6,CCn1nc(NC(=O)c2ccco2)c2cc3ccc(C)cc3nc21,7.9%
7,Cc1ccc(N2C(=O)CC(Sc3ncn[nH]3)C2=O)cc1 (stereo not given),5.4%
8,Cc1cccc(OCc2nnc(SCC(=O)N3CCN(C(=O)c4ccco4)CC3)n2C)c1C,1.1%
9,CCc1nnc(NC(=O)c2nc3nccc(C)n3n2)s1,0.6%
10,OCCCN1c2ccccc2Nc2nnc(-c3ccccc3)cc21,39.5%
11,O=C(NCc1ccccc1)[C@@H]1CSC2c3ccccc3C(=O)N21 (stereo not given in full),81.2% (active)
12,CCOc1ccc(CN(Cc2ccco2)C(c2cccs2)c2nnnn2C(C)(C)C)cc1 (stereo not given),47.8%
13,CC(=O)Nc1ccc(NS(=O)(=O)c2cc(C)sc2C)cc1,93.5% (active)
14,Fc1ccccc1/C=C1\CCCC2=C1Nc1ncnn1C2c1ccccc1F (stereo not given),45.3%
15,O=C(NNC(=O)c1cccnc1)Nc1ccccc1,-10.3%
16,COc1cc(-c2nc(-c3ccncc3)no2)cc(OC)c1OC,83.6% (active)
17,Cc1cc(=O)cc(C)[nH]1,4.5%
18,CCOC(=O)CCc1c(C)c(C#N)c2[nH]c3ccccc3n2c1=O,27.1%
19,O=C(Nc1ccccc1)O/N=C1\CCCCC1c1ccc([N+](=O)[O-])cc1[N+](=O)[O-] (stereo not given),36.8%
20,O=S(=O)(Nc1ccccc1N1CCOCC1)c1ccc(Cl)s1,50.4% (active)
21,CC(C)OCCCNc1ncnc2c1[nH]c1ccc(F)cc12,31.8%
22,Cc1cc(SCC(=O)c2ccccc2)nc(SCC(=O)c2ccccc2)n1,53.4% (active)

row,SMILES,inhibition
1,O=C(CN1CCSCC1)N/N=C/c1ccc(F)cc1F,3.1%
2,Cc1ccc2cc3cc(C(=O)N4CCCCCC4)oc3nc2c1,19.1%
3,Cc1ccc(S(=O)(=O)N2CCN(S(=O)(=O)N3CCOCC3)CC2)cc1,7.3%
4,COc1ccc(C)c(Cn2c(-c3nonc3N)nc3ccccc32)c1,18.5%
5,CCOC(=O)c1cnc(SCC(=O)Nc2cccc(OC)c2)nc1N,-12.1%
6,COc1ccc(Nc2ncc(C(=O)N3CCN(c4ccccc4OC)CC3)c3ccccc23)cc1,51.6% (active)
7,COc1ccc(C2OC(=O)CC2C(=O)NC(C)C)cc1 (stereo not given),19.5%
8,C=CCN(C(=O)Nc1ccc2oc(C)nc2c1)c1ccccc1,14.7%
9,COc1ccc(C(=O)N2CCC(C(=O)Nc3cccc(C)c3)CC2)cc1OC,-3.6%
10,Cn1c(=N)n(CC(O)c2ccccc2)c2ccccc21 (stereo not given),-12.3%
11,Cc1cc(NC(=O)CS(=O)(=O)c2cn(C)c3ccccc23)no1,27.3%
12,CC(=O)Oc1cc2c(C(=O)NCCN3CCOCC3)c(C)oc2c2ccccc12,34.2%
13,C=C(C)Cn1c(N2CCCC2)nc2c1c(=O)[nH]c(=O)n2C,-8.1%
14,COc1ccc(S(=O)(=O)NC2(C(F)(F)F)N=C3SCCN3C2=O)cc1 (stereo not given),-1.5%
15,CCN(CC)S(=O)(=O)c1cc([N+](=O)[O-])ccc1NNC(=O)Nc1ccccc1,-12.2%
16,CC1CCCN(Cc2nc3c(c(=O)n(C)c(=O)n3C)n2CC(=O)c2ccccc2)C1 (stereo not given),15.6%
17,CC(C)(C)n1nnc(CCc2nnn(C(C)(C)C)n2)n1,34.7%
18,CC1CN(Cc2nc3c(c(=O)n(C)c(=O)n3C)n2Cc2cccc(Cl)c2)CC(C)O1 (stereo not given),35.9%
19,CCCCCCCCOC1OC(CO)C(O)C(O)C1NC(C)=O (stereo not given),-4.2%
20,Cn1ccs/c1=N\S(=O)(=O)c1ccc(C(C)(C)C)cc1,65% (active)
21,Clc1ccc(CSc2nnc([C@@H]3CCCN3)o2)cc1,97.9% (active)
